These results are taken from PubChem BioAssay (NCATS).

Assay [1] in a line: P-glycoprotein substrates identified in KB-3-1 adenocarcinoma cell line, qHTS therapeutic library screen (AID 1346986). Note: nearly all actives have a fitted effect of over 60% in size.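 Note: potency is the fitted concentration of half-maximal effect; potency is for cytotoxicity meaning loss of cell viability.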 The essentials:
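Viability read by CellTiter-Glo after 72 h compound exposure in dose-response of KB-3-1 and KB-8-5-11 (P-gp-high) cells. Hits needed AC50 < 10 uM, >50% maximum response and curve class -1.1 to -2.4. Cherry-picks retested ± tariquidar, including pcDNA/MDR-19 HEK-293 pair.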
A general note: In qHTS, concentration-response curves come from the screen itself.

Assay [2] is described as follows: P-glycoprotein substrates identified in KB-8-5-11 adenocarcinoma cell line, qHTS therapeutic library screen (AID 1346987). Note: nearly all actives have a fitted effect of over 65% in size. Note: potency is the fitted concentration of half-maximal effect. The essentials:
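Luminescence from CellTiter-Glo, read 5 min after addition, quantified survival of KB-8-5-11 (P-gp-overexpressing) cells exposed to compounds for 72 h. AC50 was derived from concentration-response curves.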

Assay [3] is described as follows: qHTS of pediatric cancer cell lines to identify multiple opportunities for drug repurposing: Primary screen for DAOY cells (AID 1347090). Note: nearly all actives have a fitted effect of over 55% in size. Note: potency is the fitted concentration of half-maximal effect. The essentials:
(§1)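 Cell viability, CellTiter-Glo luminescence; 500-1,000 cells/well, 8- or 11-point titration, 48 h compound exposure at 37 degrees C, 5% CO2. Controls: DMSO neutral, bortezomib 2.3 µM final as positive.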

Assay [4] in a line: qHTS of pediatric cancer cell lines to identify multiple opportunities for drug repurposing: Primary screen for SJ-GBM2 cells (AID 1347091). Note: potency is the fitted concentration of half-maximal effect. The essentials: as §1
A short description of assay [5]: qHTS of pediatric cancer cell lines to identify multiple opportunities for drug repurposing: Primary screen for TC32 cells (AID 1347089). Note: nearly all actives have a fitted effect of over 60% in size. Note: potency is the fitted concentration of half-maximal effect. The gist of the method:
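Luminescent CellTiter-Glo read-out of metabolically active TC32 cells after 48 h compound exposure. Primary: MIPE 11-point, 0.78 nM–46 µM; NPC 8-point, 0.59 nM–46 µM. Confirmatory: 11-point dilutions.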

Assay [6] can be described thus: NS1 protein of Zika virus - qHTS assay to identify small molecule inhibitors in human HEK 293 cells (AID 1347053). Note: nearly all actives have a fitted effect of over 55% in size. Note: potency is the fitted concentration of half-maximal effect. The gist of the method:
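TR-FRET signal from two anti-ZIKV NS1 antibodies quantified NS1 in HEK 293 cells 24 h after MR766 infection at MOI = 0.5; compounds were added 1 h before virus. Uninfected cells and infected cells defined the NS1 normalization range.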

A short description of assay [7]: Natriuretic polypeptide receptor (hNpr1) antagonism - Pilot counterscreen GloSensor control cell line (AID 1347045; calls by dose curve; note: series mostly up to about 38 µM). The essentials:
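Cells were first seeded and incubated overnight at 37C, then loaded with 2% GloSensor substrate for 2 h. Compounds were added for 30 min at room temperature, followed by a baseline read, 50 uM SNP and a final read after 20 min.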
(A counterscreen serves to expose hits that act by an unwanted route or on another target.)

Assay [8] concerns the target Atrial natriuretic peptide receptor 1 (Homo sapiens) (UniProt P16066). The assay can be described thus: Natriuretic polypeptide receptor (hNpr1) antagonism - Pilot screen (AID 1347049; calls by dose curve;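 note: HEK293 cells with hNpr1 and GloSensor cGMP luciferase stimulated by 0.1 nM hNppA; agonist-evoked cGMP luminescence read 20 min after hNppA addition; series mostly up to about 58 µM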). The gist of the method:
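Receptor antagonism read as cGMP-dependent luminescence in hNpr1/pGS-40F HEK293 cells: pre-read after 30 min compound exposure, post-read 20 min after hNppA agonist at 0.1 nM final, all at room temperature, protected from light; A-71915 titration as control.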

The target in assay [9] is Atrial natriuretic peptide receptor 2 (Homo sapiens) (UniProt P20594). Description: Natriuretic polypeptide receptor (hNpr2) antagonism - Pilot subtype selectivity assay (AID 1347050; calls by dose curve). The gist of the method:
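Antagonist mode: compounds (LOPAC1280, seven 1:5 dilutions) added 30 min before 1 nM hNppC stimulation of hNpr2-HEK293 cGMP-sensor cells; luminescence read before and 20 min after agonist at ambient temperature.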

Assay [10] addresses Parathyroid hormone/parathyroid hormone-related peptide receptor (Homo sapiens) (UniProt Q03431). Description: qHTS for PTHR1 Agonists: Optimization Screen against the NCGC LOPAC library (AID 1347079).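 Note: GloSensor cAMP luminescence in HEK-293 GP2 cells expressing human PTHR1 with IBMX.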 The essentials: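 HEK-293 GP2 cells, PTHR1 + GloSensor cAMP; 3000 cells/well, o/n. Luciferin + IBMX 0.5mM each (stock), 1 hr 37C. Cpd titration, 1 hr 37C. Lum after 15 min RT. Ctrl M-PTH(1-15) top 10uM.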

SMILES strings stand for the structures. Results filed as inconclusive are left out. Calls of active or inactive are those of the source. Unless noted, calls come from the whole dose curve; as a rule, active = well fitted curve in the direction sought with a large enough effect; inconclusive = small, poorly fitted or top-dose-only effect, or another doubt; inactive = no such curve, though single readings can be large; an effect the other way counts as inactive or inconclusive.

Sequence of Atrial natriuretic peptide receptor 2 (Homo sapiens) (P20594 whole entry, looked up): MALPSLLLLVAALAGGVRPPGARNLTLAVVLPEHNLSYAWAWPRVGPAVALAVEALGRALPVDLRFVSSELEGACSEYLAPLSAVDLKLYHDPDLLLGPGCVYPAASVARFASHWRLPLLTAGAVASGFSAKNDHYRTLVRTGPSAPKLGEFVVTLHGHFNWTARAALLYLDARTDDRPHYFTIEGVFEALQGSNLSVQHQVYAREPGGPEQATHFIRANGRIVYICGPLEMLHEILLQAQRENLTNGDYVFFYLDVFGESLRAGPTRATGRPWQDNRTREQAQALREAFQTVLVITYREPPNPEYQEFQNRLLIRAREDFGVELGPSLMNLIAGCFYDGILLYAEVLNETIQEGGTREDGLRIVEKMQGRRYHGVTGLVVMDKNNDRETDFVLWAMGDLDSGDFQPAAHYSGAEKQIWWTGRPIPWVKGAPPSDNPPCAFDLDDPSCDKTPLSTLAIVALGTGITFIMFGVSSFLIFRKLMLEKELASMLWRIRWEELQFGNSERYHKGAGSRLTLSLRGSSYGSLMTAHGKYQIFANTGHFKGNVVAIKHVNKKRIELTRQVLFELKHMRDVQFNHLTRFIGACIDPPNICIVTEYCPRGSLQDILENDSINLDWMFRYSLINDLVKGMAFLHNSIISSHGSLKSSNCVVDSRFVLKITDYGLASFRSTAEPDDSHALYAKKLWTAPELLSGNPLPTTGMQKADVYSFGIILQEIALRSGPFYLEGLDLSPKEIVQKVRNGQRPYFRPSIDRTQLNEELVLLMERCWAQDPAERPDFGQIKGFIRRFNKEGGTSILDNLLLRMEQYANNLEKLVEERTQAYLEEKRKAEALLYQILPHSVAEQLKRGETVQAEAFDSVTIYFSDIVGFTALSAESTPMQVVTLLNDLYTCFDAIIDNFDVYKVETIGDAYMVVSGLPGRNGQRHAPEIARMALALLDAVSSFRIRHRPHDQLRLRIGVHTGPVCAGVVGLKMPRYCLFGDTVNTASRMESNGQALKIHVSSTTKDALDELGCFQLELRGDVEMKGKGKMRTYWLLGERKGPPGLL
Sequence of Parathyroid hormone/parathyroid hormone-related peptide receptor (Homo sapiens) (Q03431 whole entry, looked up): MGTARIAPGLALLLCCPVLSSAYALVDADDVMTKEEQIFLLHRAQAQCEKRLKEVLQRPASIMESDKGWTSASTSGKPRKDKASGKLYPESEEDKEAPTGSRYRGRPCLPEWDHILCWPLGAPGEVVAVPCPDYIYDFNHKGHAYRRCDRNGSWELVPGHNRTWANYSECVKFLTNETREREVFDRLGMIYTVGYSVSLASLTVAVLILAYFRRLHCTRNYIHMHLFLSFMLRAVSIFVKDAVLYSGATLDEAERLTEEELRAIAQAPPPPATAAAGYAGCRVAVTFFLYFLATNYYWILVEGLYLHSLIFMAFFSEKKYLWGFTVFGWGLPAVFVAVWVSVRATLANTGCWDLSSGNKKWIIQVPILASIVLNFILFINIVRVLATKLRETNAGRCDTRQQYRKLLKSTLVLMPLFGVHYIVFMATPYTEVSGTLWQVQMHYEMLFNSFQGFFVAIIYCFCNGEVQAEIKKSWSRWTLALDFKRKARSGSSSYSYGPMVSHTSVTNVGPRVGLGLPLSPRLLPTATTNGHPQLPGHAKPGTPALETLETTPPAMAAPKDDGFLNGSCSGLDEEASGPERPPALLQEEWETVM
Sequence of Atrial natriuretic peptide receptor 1 (Homo sapiens) (P16066 whole entry, looked up): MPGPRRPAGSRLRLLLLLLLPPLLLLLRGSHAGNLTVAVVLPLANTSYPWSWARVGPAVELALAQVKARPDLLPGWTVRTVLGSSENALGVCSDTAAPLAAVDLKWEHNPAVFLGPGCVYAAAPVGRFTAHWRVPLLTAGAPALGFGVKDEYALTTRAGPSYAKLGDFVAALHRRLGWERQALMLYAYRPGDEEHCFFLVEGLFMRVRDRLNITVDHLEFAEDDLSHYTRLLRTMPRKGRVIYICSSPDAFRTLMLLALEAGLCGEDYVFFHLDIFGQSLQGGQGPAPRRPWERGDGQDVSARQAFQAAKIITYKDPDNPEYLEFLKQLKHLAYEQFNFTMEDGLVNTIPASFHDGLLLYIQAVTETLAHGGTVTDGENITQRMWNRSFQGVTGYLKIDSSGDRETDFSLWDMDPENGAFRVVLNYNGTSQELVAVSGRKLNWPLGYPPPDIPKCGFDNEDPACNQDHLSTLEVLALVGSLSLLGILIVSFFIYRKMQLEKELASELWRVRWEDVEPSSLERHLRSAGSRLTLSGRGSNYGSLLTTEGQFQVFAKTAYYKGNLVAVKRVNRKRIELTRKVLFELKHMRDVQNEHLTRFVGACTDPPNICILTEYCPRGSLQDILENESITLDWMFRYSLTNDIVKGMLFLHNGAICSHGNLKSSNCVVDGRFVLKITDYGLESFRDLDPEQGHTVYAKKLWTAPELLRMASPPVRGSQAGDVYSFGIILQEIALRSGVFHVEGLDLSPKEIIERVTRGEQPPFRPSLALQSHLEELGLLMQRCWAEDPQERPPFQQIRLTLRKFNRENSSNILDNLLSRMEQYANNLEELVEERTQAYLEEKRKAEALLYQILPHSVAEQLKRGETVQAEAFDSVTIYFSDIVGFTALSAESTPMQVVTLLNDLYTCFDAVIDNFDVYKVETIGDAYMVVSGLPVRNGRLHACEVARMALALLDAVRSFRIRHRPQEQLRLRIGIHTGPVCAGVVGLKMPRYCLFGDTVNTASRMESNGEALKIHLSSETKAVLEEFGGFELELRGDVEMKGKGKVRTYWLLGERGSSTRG

`CS(=O)(=O)N1CCc2c(-c3cnc(N)nc3)nc(N3CCOCC3)nc21`: the Potency in [1] was 820 nM (active); in [2], 1300 nM (active); in assay [3], 469 nM (active); in [4], 209 nM (active).
Take `CCCNS(=O)(=O)Nc1ncnc(OCCOc2ncc(Br)cn2)c1-c1ccc(Br)cc1`: the Potency result in assay [1], in assay [2], in assay [5], in [3] and in assay [4] was “inactive” in each case.
For `CC(=O)N1CCN(c2ccc(OCc3nn(C)c(C)c3-c3cccc4c(CCCOc5cccc6ccccc56)c(C(=O)O)n(Cc5cccnc5)c34)cc2)CC1`, the Potency result in assay [1], in assay [2] and in [6] was “inactive” throughout. The Potency in assay [3] was 118 nM (active); in assay [4], 1050 nM (active).
In the case of `CN[C@H](CC(C)C)C(=O)N[C@H]1C(=O)N[C@@H](CC(N)=O)C(=O)N[C@@H]2C(=O)N[C@H]3C(=O)N[C@H](C(=O)N[C@H](C(=O)O)c4cc(O)cc(O)c4-c4cc3ccc4O)[C@H](O)c3ccc(c(Cl)c3)Oc3cc2cc(c3O[C@@H]2O[C@H](CO)[C@@H](O)[C@H](O)[C@@H]2O[C@H]2C[C@](C)(N)[C@H](O)[C@H](C)O2)Oc2ccc(cc2Cl)[C@H]1O`, the Potency result in assay [2], in assay [6], in assay [5], in assay [3] and in assay [4] was “inactive” throughout. Moreover, the outcome in assay [7], in assay [8], in [9] and in assay [10] was inactive.
In the case of `C[C@@H]1[C@H](C)CC[C@]2(C(=O)O)CC[C@]3(C)C(=CC[C@@H]4[C@@]5(C)C[C@@H](O)[C@H](O)[C@@](C)(CO)[C@H]5CC[C@]43C)[C@@H]12`, the Potency entry in [1], in assay [2], in assay [5] and in [3] was “inactive” in each case.
Consider `C[C@](Cc1c[nH]c2ccccc12)(NC(=O)OC1C2CC3CC(C2)CC1C3)C(=O)NC[C@H](NC(=O)CCC(=O)O)c1ccccc1` (some centres not stated), for which the Potency result in assay [2], in assay [6], in assay [5], in assay [3] and in assay [4] was “inactive” throughout.
Consider `C[C@H](NC(=O)[C@@H](O)c1cc(F)cc(F)c1)C(=O)N[C@@H]1C(=O)N(C)c2ccccc2-c2ccccc21`, for which the Potency entry in [2], in assay [6], in assay [5], in assay [3] and in assay [4] was “inactive” in each case.
On to `N#CC(=C(N)Sc1ccc(N)cc1)c1ccccc1C(F)(F)F`, for which the Potency result in assay [2], in assay [6], in assay [5], in [3] and in [4] was “inactive” each time.
As for `CCc1c(O)cc(O)c(C(=O)c2ccc(OCCN3CCOCC3)c(OC)c2)c1CC(=O)N(CCOC)CCOC`, the Potency result in assay [2] and in assay [6] was “inactive” each time. The Potency is 2940 nM (active) in assay [5], 14800 nM (active) in assay [3] and 1180 nM (active) in [4].
On to `Cc1cc(O)c2c(c1)C(=O)c1cccc(O)c1C2=O`, for which the Potency result in assay [2], in assay [6], in assay [5], in [3] and in assay [4] was “inactive” each time.
As to `C#CCC(Cc1cnc2nc(N)nc(N)c2n1)c1ccc(C(=O)N[C@@H](CCC(=O)O)C(=O)O)cc1` (some centres not stated), the Potency in assay [2] was 41.8 nM (active); in assay [6], 132 nM (active); in assay [5], 37 nM (active); in [3], 118 nM (active); in [4], 118 nM (active).
Take `C=C(C)[C@@H]1CC[C@]2(C)CC[C@]3(C)[C@H](CC[C@@H]4[C@@]5(C)CC[C@H](O)C(C)(C)[C@H]5CC[C@]43C)[C@@H]12`: the Potency result in assay [2], in assay [6], in assay [5], in assay [3] and in [4] was “inactive” throughout.
For `COc1cc(OC)c(NC(=O)Nc2cc(C)on2)cc1Cl`, the Potency result in assay [2], in assay [6], in [5], in assay [3] and in assay [4] was “inactive” in each case.
For the molecule `CC(C(C)N1CC(=O)NC(=O)C1)N1CC(=O)NC(=O)C1` (configuration not stated), the Potency result in assay [2], in assay [6], in [5] and in assay [3] was “inactive” throughout. Moreover, in assay [4], the Potency is 743 nM (active).
With `Cc1cc(-c2nnc3n2CCCCC3)c(C)n1-c1ccccc1`, the Potency entry in assay [2], in assay [6], in [5], in assay [3] and in assay [4] was “inactive” each time.
Turning to `C[C@]12C=CC(=O)N[C@@H]1CC[C@H]1[C@H]3CC[C@@H](C(=O)Nc4cc(C(F)(F)F)ccc4C(F)(F)F)[C@@]3(C)CC[C@@H]12`, the Potency result in assay [2], in assay [6], in [5] and in [3] was “inactive” throughout. Besides, the Potency in [4] was 14800 nM (active).
As to `C#C[C@]1(O)CC[C@@H]2[C@@H]3CCC4=CC(=O)CC[C@@H]4[C@H]3CC[C@@]21CC`, the Potency entry in [2], in assay [6], in assay [5], in assay [3] and in [4] was “inactive” in each case.
Take `O=[N+]([O-])c1cn2c(n1)OC[C@@H](OCc1ccc(OC(F)(F)F)cc1)C2`: the Potency result in assay [2], in [6], in assay [5], in assay [3] and in [4] was “inactive” in each case.
For `COC(=O)C=CC(=O)OC`, the Potency entry in [2], in assay [6], in assay [5] and in [4] was “inactive” throughout. Also, the Potency in [3] was 1870 nM (active).
